Source: PubChem BioAssay (NCATS)
Inconclusive results are not listed. Activity calls are given as the source filed them. Unless noted, calls come from the whole dose curve; as a rule, active = well fitted curve in the direction sought with a large enough effect; inconclusive = small, poorly fitted or top-dose-only effect, or another doubt; inactive = no such curve, though single readings can be large; an effect the other way counts as inactive or inconclusive. Where a SMILES comes first, the peptide text is derived from it. Bridges are numbered along the chain shown (N, C = ends). [ ]: non-standard residue; d: D form. hArg = N=C(N)NCCCC[C@H](N)C(=O)O; Mpa = O=C(O)CCS

Columns and labels:
[1] = target: Voltage-gated inwardly rectifying potassium channel KCNH2 (Homo sapiens) (UniProt Q12809); assay: qHTS Assay for Small Molecule Inhibitors of the Human hERG Channel Activity (AID 588834);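 note: lower thallium flux fluorescence means stronger hERG block; nearly all actives have a fitted effect of over 50% in size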; note: potency is the fitted concentration of half-maximal effect
How it was run: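 hERG block measured as reduced thallium-dye (FluxOR) fluorescence after stimulation buffer addition, read over 2 min. Cells were hERG-BacMam-transduced U2OS exposed to compound ~10 min […]; concentration-response fitted with Hill equation for AC50.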

[2] = target: Luciferin 4-monooxygenase (Photinus pyralis) (UniProt P08659); assay: Biochemical firefly luciferase enzyme assay for NPC (AID 624030);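 note: purified P. pyralis luciferase at 10 nM with luciferin and ATP substrate; series mostly up to about 59 µM; nearly all actives have a fitted effect of over 70% in size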
How it was run: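 Purified P. pyralis luciferase at 10 nM in 50 mM Tris Acetate (final), luminescence read within 5 minutes of enzyme addition to compounds. Activity normalised to PTC124 versus DMSO; concentration-response curves classed by r2, magnitude and activity.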

[3] = S16 Schwann cell viability assay (CellTiter-Glo assay) (AID 624031);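 note: cellular ATP luminescence as a viability measure; series mostly up to about 58 µM; nearly all actives have a fitted effect of over 70% in size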
How it was run: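 Luminescent ATP read-out (CellTiter-Glo) after 24 h compound exposure of native S16 rat Schwann cells at 37 °C. Signals were normalized between cell-free wells and DMSO-treated cells, set as 0% activity.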

[4] = S16 Schwann cell PMP22 intronic element firefly luciferase assay (AID 624032); note: nearly all actives have a fitted effect of over 30% in size; note: potency is the fitted concentration of half-maximal effect
How it was run: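 Rat S16 Schwann cells stably carrying firefly luciferase driven by a PMP22 intronic element, in 10% FBS, treated 24 h at 37 C. ONE-Glo luminescence normalized to PTC124 control and DMSO (0%); curves classed by r2, magnitude and activity.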

[5] = S16 Schwann cell PMP22 intronic element beta-lactamase assay (AID 624044; calls by dose curve; note: nearly all actives have a fitted effect of over 15% in size)
How it was run: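 Beta-lactamase reporter under a PMP22 intronic regulatory element in stable S16 rat Schwann cells; 24 h compound exposure. 460 nm blue signal normalized between DMSO (0%) and potassium clavulanate, with 535 nm FRET tracking viability; curves classed by r2 and response.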

Measured: Potency

Chain of Voltage-gated inwardly rectifying potassium channel KCNH2 (Homo sapiens) (Q12809 whole entry, looked up): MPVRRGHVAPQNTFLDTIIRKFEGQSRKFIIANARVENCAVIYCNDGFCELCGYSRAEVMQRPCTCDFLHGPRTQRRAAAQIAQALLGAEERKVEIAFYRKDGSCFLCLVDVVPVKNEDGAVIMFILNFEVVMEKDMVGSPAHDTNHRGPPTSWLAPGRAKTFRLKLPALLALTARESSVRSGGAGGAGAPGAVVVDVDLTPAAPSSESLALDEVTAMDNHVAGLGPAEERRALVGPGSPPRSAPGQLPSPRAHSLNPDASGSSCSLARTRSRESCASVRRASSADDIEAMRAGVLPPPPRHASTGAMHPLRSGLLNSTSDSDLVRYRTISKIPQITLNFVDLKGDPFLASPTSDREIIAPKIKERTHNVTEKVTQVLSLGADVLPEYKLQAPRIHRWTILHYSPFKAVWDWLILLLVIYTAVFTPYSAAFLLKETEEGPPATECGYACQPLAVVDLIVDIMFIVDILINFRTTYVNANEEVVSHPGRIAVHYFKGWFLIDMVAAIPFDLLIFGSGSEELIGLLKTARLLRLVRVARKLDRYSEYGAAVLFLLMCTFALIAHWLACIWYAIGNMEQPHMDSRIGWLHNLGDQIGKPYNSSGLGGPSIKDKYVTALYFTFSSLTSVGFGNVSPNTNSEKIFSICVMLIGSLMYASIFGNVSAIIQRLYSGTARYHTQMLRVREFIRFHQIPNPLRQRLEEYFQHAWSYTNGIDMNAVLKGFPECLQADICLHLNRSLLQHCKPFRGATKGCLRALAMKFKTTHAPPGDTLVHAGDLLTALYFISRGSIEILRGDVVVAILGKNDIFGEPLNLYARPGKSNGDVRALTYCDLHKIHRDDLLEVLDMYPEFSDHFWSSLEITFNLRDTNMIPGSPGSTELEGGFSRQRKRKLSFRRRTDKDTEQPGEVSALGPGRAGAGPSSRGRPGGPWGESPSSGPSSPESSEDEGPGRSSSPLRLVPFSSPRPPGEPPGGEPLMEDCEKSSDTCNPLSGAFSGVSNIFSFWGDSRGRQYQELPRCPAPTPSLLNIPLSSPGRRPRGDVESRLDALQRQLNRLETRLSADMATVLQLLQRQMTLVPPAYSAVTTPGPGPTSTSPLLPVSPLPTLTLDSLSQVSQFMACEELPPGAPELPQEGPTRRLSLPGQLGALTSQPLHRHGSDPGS
Chain of Luciferin 4-monooxygenase (Photinus pyralis) (P08659 whole entry, looked up): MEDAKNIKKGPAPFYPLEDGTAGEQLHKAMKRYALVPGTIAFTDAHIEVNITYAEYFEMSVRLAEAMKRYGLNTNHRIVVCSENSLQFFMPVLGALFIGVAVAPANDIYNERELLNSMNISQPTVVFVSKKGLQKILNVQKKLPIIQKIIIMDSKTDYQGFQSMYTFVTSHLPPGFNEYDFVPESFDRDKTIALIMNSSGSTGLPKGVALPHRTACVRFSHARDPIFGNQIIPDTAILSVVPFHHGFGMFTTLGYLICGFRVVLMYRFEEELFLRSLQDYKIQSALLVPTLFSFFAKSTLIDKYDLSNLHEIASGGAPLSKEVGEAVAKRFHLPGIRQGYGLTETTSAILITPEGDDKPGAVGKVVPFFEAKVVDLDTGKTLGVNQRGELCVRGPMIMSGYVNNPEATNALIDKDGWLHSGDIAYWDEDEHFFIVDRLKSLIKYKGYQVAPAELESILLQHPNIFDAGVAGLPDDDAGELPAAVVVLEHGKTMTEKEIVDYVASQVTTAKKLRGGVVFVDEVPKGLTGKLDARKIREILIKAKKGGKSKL

O=C(Cn1ccnc1[N+](=O)[O-])NCCO
inactive: [1] | [2] | [3] | [4]

NC(=O)[C@@H]1CSSCCC(=O)N[C@@H](CCCCN=C(N)N)C(=O)NCC(=O)N[C@@H](CC(=O)O)C(=O)N[C@@H](Cc2c[nH]c3ccccc23)C(=O)N2CCC[C@H]2C(=O)N1 ([Mpa][hArg]GDWPC-NH2; disulfide 1-7)
inactive: [1] | [2] | [3] | [4]

OCC(O)CS (stereo unspecified)
inactive: [1] | [2] | [3] | [4]

NS(=O)(=O)c1cc2c(cc1C(F)(F)F)NCNS2(=O)=O
inactive: [1] | [2] | [3] | [4]

O=C(O)c1ccccc1C(=O)Nc1ccc(S(=O)(=O)Nc2nccs2)cc1
inactive: [1] | [2] | [3] | [4]

CCOC(=O)[C@H](CCc1ccccc1)N[C@@H](C)C(=O)N1CCC[C@H]1C(=O)O
active: [4] 0.0144 µM
inactive: [1] | [2] | [3]

COc1cc(C(=O)NCCCCCC(=O)O)cc(OC)c1OC
inactive: [1] | [2] | [3] | [4]

CC(=O)Oc1cccc(O)c1
inactive: [1] | [2] | [3] | [4] | [5]

Cc1cc(C)c(NC(=O)CN(CC(=O)O)CC(=O)O)c(C)c1Br
inactive: [1] | [2] | [3] | [4]

O=C(NCN1CCOCC1)c1cnccn1
inactive: [1] | [2] | [3] | [4]

C[C@@H]1CCC[C@H](C)N1
inactive: [1] | [2] | [3] | [4]

O=C(O)CCC(=O)O
inactive: [1] | [2] | [3] | [4]

CCCCCCCC(=O)OCC(O)CO (stereo unspecified)
inactive: [1] | [2] | [3] | [4]

O=c1[nH]cnc2nc[nH]c12
inactive: [1] | [2] | [3] | [4]

O[C@@H]1CO[C@H]2[C@@H]1OC[C@@H]2O
inactive: [1] | [2] | [4]

CN(C/C=C/C#CC(C)(C)C)Cc1cccc2ccccc12
active: [1] 12.6 µM
inactive: [2] | [3] | [5]

C[N+](C)(C)CC[N+]1(C)Cc2c(Cl)c(Cl)c(Cl)c(Cl)c2C1
inactive: [1] | [2] | [4]

CC(C)(C)C(=O)OCOC(=O)[C@@H]1N2C(=O)[C@@H](NC(=O)[C@H](N)c3ccccc3)[C@H]2SC1(C)C
inactive: [1] | [2] | [3] | [4] | [5]

NS(=O)(=O)c1ccc(NC(=O)CCC(=O)O)cc1
inactive: [1] | [2] | [4]

Cc1cc(-n2nc3ccc(Cl)cc3n2)c(O)c(C(C)(C)C)c1
inactive: [1] | [2] | [4]

CN(C(=O)c1c(O)c2ccccc2n(C)c1=O)c1ccccc1
inactive: [1] | [2] | [4]

CC(=O)SC[C@@H](Cc1ccccc1)C(=O)NCC(=O)OCc1ccccc1
inactive: [1] | [2] | [3] | [4] | [5]

NS(=O)(=O)c1ccc(C(=O)O)cc1
inactive: [1] | [2] | [4]

O=C(O)c1ccccc1OP(=O)(O)O
inactive: [1] | [2] | [4]

COc1cc(O)cc(O)c1
inactive: [1] | [2] | [3] | [5]

C[C@H]1COc2c(C3(N)CC3)c(F)cc3c(=O)c(C(=O)O)cn1c23
inactive: [1] | [2] | [4]

NC(=O)NS(=O)(=O)c1ccc(N)cc1
inactive: [1] | [2] | [4]

CC(CN(C)C)C(C)(O)Cc1ccc(Cl)cc1 (stereo unspecified)
inactive: [2] | [4]
active: [1] 14.1 µM

CCOc1cc(NC(C)=O)ccc1C(=O)OC
inactive: [1] | [2] | [3] | [4] | [5]

CCc1nnc(NS(=O)(=O)c2ccc(N)cc2)s1
inactive: [1] | [2] | [3] | [4] | [5]

NC(=O)CCCCC1CCSS1 (stereo unspecified)
inactive: [1] | [2] | [4]

C[C@@H]1O[C@@H](OC[C@H]2O[C@@H](Oc3c(-c4ccc(O)c(O)c4)oc4cc(O)cc(O)c4c3=O)[C@H](O)[C@@H](O)[C@@H]2O)[C@H](O)[C@H](O)[C@H]1O
inactive: [1] | [2] | [4]

Cc1c(NC(C)C)c(=O)n(-c2ccccc2)n1C
inactive: [1] | [2] | [4]

Cn1c(=O)c2c(ncn2CCO)n(C)c1=O
inactive: [1] | [2] | [4]

COc1ccc(C(=O)NCc2ccc(OCCN(C)C)cc2)cc1OC
inactive: [1] | [2] | [4]

CCN(CC)S(=O)(=O)c1ccc(C(=O)O)cc1
inactive: [1] | [2] | [3] | [4] | [5]

O=C(O)Cc1cn(-c2ccccc2)nc1-c1ccc(Cl)cc1
inactive: [1] | [2] | [4]

Cc1ccccc1N=Nc1ccc(N=Nc2c(O)ccc3ccccc23)c(C)c1
inactive: [1] | [2] | [3] | [4] | [5]

CC(=O)N[C@@H](Cc1ccc(O)cc1)C(=O)O
inactive: [1] | [2] | [4]

Cc1cccc(C(=O)O)c1O
inactive: [1] | [2] | [4]

NNC(=O)CP(=O)(c1ccccc1)c1ccccc1
inactive: [1] | [2] | [3] | [5]

CC(C)c1cc2c(cc1S(=O)(=O)O)[C@@]1(C)CCC[C@@](C)(C(=O)O)[C@@H]1CC2
inactive: [1] | [2] | [3] | [4] | [5]

CN/C(=C\[N+](=O)[O-])NCCSCc1csc(CN(C)C)n1
inactive: [1] | [2] | [4]

OCc1ccc(Cl)cc1Cl
inactive: [1] | [2] | [3] | [4] | [5]
